Reference: PubChem BioAssay (NCATS)
Results filed as inconclusive are left out. Calls of active or inactive are those of the source. Unless noted, calls come from the whole dose curve; as a rule, active = well fitted curve in the direction sought with a large enough effect; inconclusive = small, poorly fitted or top-dose-only effect, or another doubt; inactive = no such curve, though single readings can be large; an effect the other way counts as inactive or inconclusive.

Columns and labels:
[1] = Cell Viability - BJ (AID 421; calls by dose curve;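 note: potency is the fitted concentration of half-maximal effect; cells exposed to compound for 40 hours at 37 °C before readout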); conditions: BJ fibroblast viability, qHTS
In short: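 Quantitative HTS: ATP depletion in BJ cells after 40 hr compound exposure in complete culture medium, detected with CellTiter-Glo; AC50 from standard Hill fits.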

[2] = Cell Viability - Jurkat (AID 426;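 active = dose-dependent loss of cell ATP signal giving a full or clear fitted curve, ranked by lower potency value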; note: potency is the fitted concentration of half-maximal effect); conditions: qHTS
In short: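 qHTS, 1536-well; Jurkat E6-1, 5000 cells/well, complete medium; cpd 40 hr, 37 °C; CellTiter-Glo 20 min RT; luminescence. AC50 by Hill fit.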

[3] = Cell Viability - Hek293 (AID 427;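 active = compounds whose dose-response curve shows a full or clear partial loss of cell viability, called from curve shape rather than a numeric limit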;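 note: potency is the fitted concentration of half-maximal effect; cells exposed to compound for 40 hours at 37 °C before reading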); conditions: qHTS
In short: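 AC50 values derive from Hill-modelled concentration-response of ATP-based luminescence, normalized between DMSO-only and 100 uM tamoxifen controls. Cells were exposed in complete culture medium for 40 hr at 37 °C before detection.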

[4] = Cell Viability - HepG2 (AID 433; calls by dose curve;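 note: potency is the fitted concentration of half-maximal effect; potency for ATP loss meaning cytotoxicity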); conditions: qHTS
In short: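 ATP luminescence (CellTiter-Glo) after 40 h compound exposure, 37 °C, HepG2, 1500 cells/well, complete medium. Normalized: DMSO = basal, 100 uM tamoxifen = 100% inhibition. AC50 via standard Hill equation.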

[5] = Cell Viability - MRC5 (AID 434; calls by dose curve;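 note: potency is the fitted concentration of half-maximal effect; potency reflects cytotoxicity seen as loss of intracellular ATP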); conditions: MRC5 lung fibroblast viability, qHTS
In short: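 MRC5 normal human lung fibroblasts (1500/well) were treated with compounds for 40 hr at 37 °C in complete medium, and viable cells were measured as intracellular ATP by CellTiter-Glo luminescence. AC50 came from Hill fits, normalized to DMSO and 100 uM tamoxifen.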

[6] = Cell Viability - SK-N-SH (AID 435; calls by dose curve; note: potency is the fitted concentration of half-maximal effect); conditions: SK-N-SH neuroblastoma cell viability qHTS
In short: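 CellTiter-Glo ATP luminescence, 20 min RT read; cells pre-plated 5 hr, compound 40 hr at 37 °C, 1500 cells/well, complete medium. Normalized DMSO = 0, 100 uM tamoxifen = 100% inhibition; Hill-fit AC50.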

[7] = biological target: Mitogen-activated protein kinase 10 (Mus musculus) (UniProt Q61831); assay: JNK3 AlphaScreen Assay (AID 530; active = well fitted curve in either direction with a large enough effect, not every such curve was filed as active;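 note: kinase came from lysate of stimulated human HepG2 cells; signal reports phosphorylation of biotinylated GST-cJun 1-79 at Ser73 with 10 µM ATP; % is set by controls: 0 for no effect and ±100 for the full control effect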); conditions: JNK3 lysate, c-Jun phosphorylation; series mostly up to 57.1 µM
In short: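 Inhibitors reduce antibody binding to phosphorylated biotin-cJun, lowering AlphaScreen luminescence. Lysates from HepG2 cells pre-activated by IL-1beta plus TNF-alpha supplied JNK3; compounds were titrated.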

[8] = Cell Viability - N2a (AID 540); conditions: N2a mouse neuroblastoma cell viability; activity change, negative = cytotoxicity: at 92.2 µM (top of the series);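 note: plate controls were DMSO alone for no effect and tamoxifen control for full effect; nearly all actives have a fitted effect of over 45% in size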
In short: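 Luminescent ATP signal (CellTiter-Glo, 20 min at room temperature) served as the viability read-out after N2a cells were treated with compounds for 40 hours at 37 °C. Concentration-response data were fitted to the Hill equation for AC50.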

[9] = Cell Viability - NIH 3T3 (AID 541); conditions: NIH 3T3 cell viability, qHTS; activity change, negative = cytotoxicity: at 92.2 µM (top of the series);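 note: plate controls were DMSO alone for no effect and tamoxifen positive control for full effect; nearly all actives have a fitted effect of over 25% in size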
In short: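 Luminescent ATP signal (CellTiter-Glo) served as the viability read-out after NIH 3T3 cells were exposed to compounds over a concentration range for 40 hr at 37 °C. Hill-equation modelling of concentration-response data gave AC50.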

[10] = Cell Viability - SH-SY5Y (AID 544); conditions: SH-SY5Y neuroblastoma cell viability; viability change, negative = cytotoxic: at 92.2 µM (top of the series); note: nearly all actives have a fitted effect of over 55% in size
In short: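 Luminescent ATP read-out (CellTiter-Glo) measures loss of viable SH-SY5Y neuroblastoma cells after 40 hr compound exposure at 37 °C. AC50 values derive from standard Hill modelling of qHTS concentration-response data.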

[11] = Cell Viability - Renal Proximal Tubule (AID 545); conditions: renal proximal tubule cells viability, primary cells of rat origin; series mostly up to 91.7 µM; note: nearly all actives have a fitted effect of over 40% in size
In short: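 Rat kidney proximal tubule cells, freshly isolated; 1000 cells/well, 5 hr settle, compound 40 hr 37 °C. CellTiter-Glo 20 min RT, luminescence read. AC50 by standard Hill fit.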

[12] = Cell Viability - Mesenchymal (AID 546); conditions: mesenchymal cells viability, qHTS; series mostly up to 91.7 µM;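 note: cells exposed to compound for 40 hours before reading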
In short: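 Normal human renal glomerulus-derived kidney mesenchymal cells, 1000 per well in complete medium, were treated with compounds for 40 hr at 37 °C. Viability was read as intracellular ATP by CellTiter-Glo luminescence; AC50 values came from Hill-equation fits of qHTS concentration-response data.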

[13] = Cellular Toxicity (caspase-3) HepG2 (AID 654); conditions: HepG2 caspase-3 activation, luminescence; series mostly up to 92.2 µM;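 note: cells exposed to compound for 16 hours before reading; 0% = DMSO alone and 100% = caspase signal from 100 µM tamoxifen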
In short: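 Cells plated 5 hr at 37 °C, compound added, incubated 16 hr at 37 °C. Caspase-Glo 3/7 reagent followed, 20 min at room temperature, then luminescence read. Activation scored as signal increase; AC50 from Hill fit.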

[14] = Cellular Toxicity (caspase-3) Jurkat (AID 655); conditions: Jurkat caspase-3 activation, luminescence; caspase-3 activation: at 92.2 µM (top of the series), DMSO = 0%, tamoxifen = 100%;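 note: cells exposed to compound for 16 h at 37 °C before reading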
In short: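 Luminescent caspase-3/7 readout (aminoluciferin substrate cleavage) in human T-cell leukemia Jurkat cells after 16 hr compound exposure. Concentration-response normalized to DMSO and 100 uM tamoxifen; AC50 by standard Hill equation.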

[15] = Cellular Toxicity (caspase-3) HUV-EC-C (AID 656); conditions: HUV-EC-C cells, caspase-3 activation (apoptosis), vehicle = 0, 100 µM tamoxifen = 100%; series mostly up to 92.2 µM
In short: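 Luminescent caspase-3/7 activation (aminoluciferin substrate cleavage) in HUV-EC-C cells after 16 hr compound exposure, 37°C. Signal normalized to DMSO basal and 100 uM tamoxifen as 100%; AC50 from concentration-response fitted with the Hill equation.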

[16] = Cellular Toxicity (caspase-3) SHSY5Y (AID 657); conditions: SH-SY5Y caspase-3 activation, DMSO zero, 10 µM staurosporine = 100%; series mostly up to 91.7 µM;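 note: cells exposed to compound for 16 hours at 37 °C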
In short: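 Luminescent caspase-3/7 readout (aminoluciferin release) in SH-SY5Y cells after 16 h compound exposure in complete medium. Activity scaled between DMSO basal and 10 uM staurosporine as 100%; concentration-response fitted to Hill equation for AC50.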

[17] = Cellular Toxicity (caspase-3) BJ (AID 658); conditions: BJ fibroblasts, luminescence, normalized: DMSO 0%, staurosporine 100%; series mostly up to 91.7 µM;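 note: cells exposed to compound for 16 hours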
In short: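 Luminescent aminoluciferin-substrate cleavage reports caspase 3/7 activity in normal human BJ fibroblasts after 16 hr compound exposure at 37 °C. Normalized to DMSO (basal) and 10 uM staurosporine (100%); AC50 from Hill fit of concentration-response.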

[18] = Cellular Toxicity (caspase-3) MRC-5 (AID 659); conditions: MRC-5 cells, luminescence, normalized: DMSO 0%, 10 µM staurosporine 100%; series mostly up to 91.7 µM;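 note: cells exposed to compound for 16 h at 37 °C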
In short: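 Luminescence from caspase-cleaved aminoluciferin substrate (Caspase-Glo 3/7, 1 hr RT) reports caspase 3/7 activity in MRC-5 lung fibroblasts after 16 hr compound exposure. Normalized to DMSO basal and 10 uM staurosporine as 100%; AC50 from Hill fits.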

[19] = Cell Viability - H-4-II-E (AID 543); conditions: H-4-II-E rat hepatoma viability; series mostly up to 92.2 µM; note: % is set by controls: 0 for no effect and ±100 for the full control effect; nearly all actives have a fitted effect of over 35% in size
In short: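 Luminescent ATP signal (CellTiter-Glo) served as the viability read-out, with cytotoxicity seen as a concentration-dependent ATP drop. Cells were treated for 40 hours in complete medium. AC50 values derive from Hill-equation modelling.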

[20] = Cell Viability - HUV-EC-C (AID 542); conditions: HUV-EC-C endothelial cell viability, qHTS; series mostly up to 92.2 µM; note: % is set by controls: 0 for no effect and ±100 for the full control effect; nearly all actives have a fitted effect of over 35% in size
In short: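 qHTS cytotoxicity: HUV-EC-C, 1000 cells/well, 5 hr settle, compound 40 hr 37 °C, CellTiter-Glo, luminescence. AC50 via Hill equation.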

CCCCCCCCC
inactive: Potency [1] > 92 µM | Potency [2] > 92 µM | Potency [3] > 92 µM | Potency [4] > 92 µM | Potency [5] > 92 µM | Potency [6] > 92 µM | outcome [7] | activity change, negative = cytotoxicity [8] -3.11% | Potency [9] | Potency [10] | Potency [11] | Potency [12] | Potency [13] | caspase-3 activation [14] 0.991% | outcome [15] | outcome [16] | outcome [17] | outcome [18]

O=C(O)CNC(=O)c1ccc(CO)o1
inactive: Potency [1] > 92 µM | Potency [2] > 92 µM | Potency [3] > 92 µM | Potency [4] > 92 µM | Potency [5] > 92 µM | Potency [6] > 92 µM | outcome [7] | activity change, negative = cytotoxicity [8] -13.4% | Potency [9] | Potency [19] | Potency [10] | Potency [11] | Potency [13] | caspase-3 activation [14] -2.47% | outcome [15] | outcome [16] | outcome [17] | outcome [18]

C/C=C1\CC2C=CC1C2 (centres undefined)
inactive: Potency [1] > 92 µM | Potency [2] > 92 µM | Potency [3] > 92 µM | Potency [4] > 92 µM | Potency [5] > 92 µM | Potency [6] > 92 µM | outcome [7] | activity change, negative = cytotoxicity [8] 4.82% | Potency [9] | Potency [20] | Potency [11] | Potency [13] | caspase-3 activation [14] -1.14% | outcome [15] | outcome [16] | outcome [17] | outcome [18]

C=CCCCCCC
inactive: Potency [1] > 92 µM | Potency [2] > 92 µM | Potency [3] > 92 µM | Potency [4] > 92 µM | Potency [5] > 92 µM | Potency [6] > 92 µM | outcome [7] | activity change, negative = cytotoxicity [8] 6.33% | Potency [9] | Potency [19] | Potency [11] | Potency [13] | caspase-3 activation [14] -1.08% | outcome [15] | outcome [16] | outcome [17] | outcome [18]

CC(C)(O)C(=O)O
inactive: Potency [1] > 92 µM | Potency [2] > 92 µM | Potency [3] > 92 µM | Potency [4] > 92 µM | Potency [5] > 92 µM | Potency [6] > 92 µM | outcome [7] | activity change, negative = cytotoxicity [8] 4.75% | Potency [9] | Potency [19] | Potency [11] | Potency [12] | Potency [13] | caspase-3 activation [14] -0.979% | outcome [15] | outcome [16] | outcome [17]

CCCCCCCCC/C=C/CC1CC(=O)OC1=O (centres undefined)
inactive: Potency [1] > 92 µM | Potency [2] > 92 µM | Potency [3] > 92 µM | Potency [4] > 92 µM | Potency [5] > 92 µM | Potency [6] > 92 µM | outcome [7] | activity change, negative = cytotoxicity [8] 11.9% | Potency [9] | Potency [19] | Potency [10] | Potency [12] | Potency [13] | caspase-3 activation [14] 1.29% | outcome [15] | outcome [16] | outcome [17] | outcome [18]

Cc1ccc([N+](=O)[O-])c(N)c1
inactive: Potency [1] > 92 µM | Potency [2] > 92 µM | Potency [3] > 92 µM | Potency [4] > 92 µM | Potency [5] > 92 µM | Potency [6] > 92 µM | outcome [7] | activity change, negative = cytotoxicity [8] -4.55% | Potency [9] | Potency [19] | Potency [10] | Potency [11] | Potency [12] | Potency [13] | caspase-3 activation [14] 1.25% | outcome [15] | outcome [16] | outcome [18]

O=c1[nH][nH]c(=O)c2cc([N+](=O)[O-])ccc12
inactive: Potency [1] > 92 µM | Potency [2] > 92 µM | Potency [3] > 92 µM | Potency [4] > 92 µM | Potency [5] > 92 µM | Potency [6] > 92 µM | outcome [7] | activity change, negative = cytotoxicity [8] 11.9% | Potency [9] | Potency [19] | Potency [10] | Potency [12] | caspase-3 activation [14] -0.126% | outcome [15] | outcome [16] | outcome [18]

NS(=O)(=O)O
inactive: Potency [1] > 92 µM | Potency [2] > 92 µM | Potency [3] > 92 µM | Potency [4] > 92 µM | Potency [5] > 92 µM | Potency [6] > 92 µM | outcome [7] | activity change, negative = cytotoxicity [8] -0.868% | Potency [9] | Potency [20] | Potency [10] | Potency [11] | Potency [13] | caspase-3 activation [14] 0.859% | outcome [15] | outcome [16] | outcome [18]

CC(=O)c1nccs1
inactive: Potency [1] > 92 µM | Potency [2] > 92 µM | Potency [3] > 92 µM | Potency [4] > 92 µM | Potency [5] > 92 µM | Potency [6] > 92 µM | outcome [7] | activity change, negative = cytotoxicity [8] 2.98% | Potency [9] | Potency [19] | Potency [10] | Potency [11] | Potency [12] | Potency [13] | caspase-3 activation [14] 0.174% | outcome [15] | outcome [16] | outcome [17] | outcome [18]

Cc1ccc(Cl)cc1N
inactive: Potency [1] > 92 µM | Potency [2] > 92 µM | Potency [3] > 92 µM | Potency [4] > 92 µM | Potency [5] > 92 µM | Potency [6] 47.5 µM | outcome [7] | activity change, negative = cytotoxicity [8] -10.6% | Potency [9] | Potency [19] | Potency [11] | Potency [12] | Potency [13] | caspase-3 activation [14] 4% | outcome [15] | outcome [16] | outcome [17] | outcome [18]

CSCCC=O
inactive: Potency [1] > 92 µM | Potency [2] > 92 µM | Potency [3] > 92 µM | Potency [4] > 92 µM | Potency [5] > 92 µM | Potency [6] > 92 µM | outcome [7] | activity change, negative = cytotoxicity [8] -17.9% | Potency [9] | Potency [10] | Potency [11] | Potency [13] | outcome [15] | outcome [16] | outcome [17] | outcome [18]
